Source: PubChem BioAssay (National Center for Advancing Translational Sciences (NCATS))
IMPase Li cell – qHTS Assay for Identifying the Cell-Membrane Permeable IMPase Inhibitors: Potentiation with Lithium | CHO-M1 cells, IP1 TR-FRET (IP-One), carbachol + lithium | 0.35% of 210,000 active | Potency, µM (series often up to 59.4 µM), for the others: at the top dose activity, negative = IMPase inhibition, most hits filed as inhibitors;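 note: IP1 builds up when IMPase is blocked and the TR-FRET signal falls; potency is the fitted concentration of half-maximal effect; plate controls were basal vehicle for no effect and high inhibitor control for full effect; nearly all actives have a fitted effect of over 50% in size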
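Test compounds were applied to CHO-M1 cells previously cultured for 16–30 h at 2000 per well. A small lithium amount accompanied them; after 30 min at 37C, IP1 was quantified by TR-FRET.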
IMPase inh – qHTS Assay for Identifying the Cell-Membrane Permeable IMPase Inhibitors; Inositol monophosphatase 1 (Rattus norvegicus), P97697; CHO-M1 cells, IP1 accumulation, HTRF TR-FRET ratio; inhibition (IP1 accumulation), % at 46.1 µM; 120,000 tested, under 10 active; active = well fitted curve in the direction sought with a large enough effect in the signal ratio, not every such curve was filed as active; inconclusive = small, poorly fitted or top-dose-only effect, or a change in a side signal; inactive = no such curve, though single readings can be large or run the other way; the % refers to the signal ratio;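 note: cells stimulated with carbachol in lithium chloride buffer; plate controls were DMSO basal wells for no effect and reference inhibitor wells for full effect; higher means more IMPase inhibition seen as more IP1 and lower FRET ratio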
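The IP-One HTRF competitive assay in carbachol-stimulated CHO-M1 cells quantifies cellular IP1. Compounds spanned up to 46 uM final, and activity is expressed as AC50 from concentration-response fits of the ratio and donor data.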
HPGD block – qHTS Assay for Inhibitors of HPGD (15-Hydroxyprostaglandin Dehydrogenase); purified HPGD, NADH fluorescence kinetic, PGE2 substrate; 4.3% of 150,000 active; Potency, µM, inactives show at the highest dose activity change, negative = inhibition, hits mostly inhibitors; 15-hydroxyprostaglandin dehydrogenase [NAD(+)] (Homo sapiens), P15428; active = well fitted inhibition curve with a large enough effect, not every such curve was filed as active; inconclusive = small, poorly fitted or top-dose-only effect, or another doubt; inactive = no such curve, though single readings can be large or run the other way; note: potency is the fitted concentration of half-maximal effect
Target sequence (P15428 whole entry, looked up): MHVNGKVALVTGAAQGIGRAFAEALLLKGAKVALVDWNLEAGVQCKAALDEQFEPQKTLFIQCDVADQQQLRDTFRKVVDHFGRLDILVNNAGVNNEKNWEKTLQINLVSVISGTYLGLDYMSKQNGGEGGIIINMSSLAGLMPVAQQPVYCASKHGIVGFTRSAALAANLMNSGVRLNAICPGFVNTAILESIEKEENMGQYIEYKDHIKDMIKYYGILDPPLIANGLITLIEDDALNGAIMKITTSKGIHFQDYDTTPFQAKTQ
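NADH formation kinetics: reaction with 30 uM PGE2 and 1 mM NAD+ (final), 20 nM enzyme, Tris-HCl pH 8 with Tween 20, after 15 min compound preincubation at room temperature. Fluorescence change, last versus first of five reads.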
PNC assembly inh – High Content Assay for Compounds that inhibit the Assembly of the Perinucleolar Compartment; PC3M PTB-GFP, PNC prevalence imaging, 16 h; stronger effect = lower value; activity change (PNC), negative = inhibition, % at 10 µM; 3.1% of 140,000 active; AID 2417, 2010;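 active = readout at or below -70, meaning at least 70% loss of cells showing the perinucleolar compartment, a nuclear body marking cancer cells; inconclusive = readout between -30 and a set limit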;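 note: plate controls were DMSO wells for no effect and camptothecin positive control wells for full effect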
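Compounds are pinned in duplicate onto adhered PC3M cells stably expressing GFP-tagged PTB and incubated 16 h at 37 C. Cells are then fixed, nuclei stained with Hoechst, and PNC-positive cells counted.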
ALDH1A1 inh – qHTS Assay for Inhibitors of Aldehyde Dehydrogenase 1 (ALDH1A1); Purified ALDH1A1, NADH fluorescence, propionaldehyde substrate; Potency, µM (titrated, usually from 75.3 µM), without a hit: at the highest dose activity, negative = inhibition, usual class: inhibitors; 7.3% of 220,000 active; AID 1030, 2008; active = well fitted inhibition curve with a large enough effect, not every such curve was filed as active; inconclusive = small, poorly fitted or top-dose-only effect, or another doubt; inactive = no such curve, though single readings can be large or run the other way;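 note: potency is the fitted concentration of half-maximal effect; plate controls were no enzyme wells and a reference inhibitor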
Target sequence (P00352 whole entry, looked up): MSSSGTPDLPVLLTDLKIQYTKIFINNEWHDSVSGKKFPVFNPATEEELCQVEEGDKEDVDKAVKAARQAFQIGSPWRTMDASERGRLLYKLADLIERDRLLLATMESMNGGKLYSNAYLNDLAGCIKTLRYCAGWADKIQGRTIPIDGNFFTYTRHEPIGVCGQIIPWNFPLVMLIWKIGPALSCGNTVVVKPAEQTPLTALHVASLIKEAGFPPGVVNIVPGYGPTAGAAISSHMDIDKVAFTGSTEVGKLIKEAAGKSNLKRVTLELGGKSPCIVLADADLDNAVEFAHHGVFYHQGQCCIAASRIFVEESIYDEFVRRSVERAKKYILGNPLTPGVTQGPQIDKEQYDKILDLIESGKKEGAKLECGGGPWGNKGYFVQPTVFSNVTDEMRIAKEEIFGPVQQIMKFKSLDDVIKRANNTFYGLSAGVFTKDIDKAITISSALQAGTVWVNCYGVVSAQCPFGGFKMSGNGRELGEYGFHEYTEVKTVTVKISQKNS
ALOX12 inhib – qHTS Assay for Inhibitors of 12-hLO (12-human lipoxygenase); Polyunsaturated fatty acid lipoxygenase ALOX12 (Homo sapiens), P18054; purified 12-hLO, xylenol orange hydroperoxide absorbance; 0.12% of 150,000 active; Potency, µM (series often up to 57.1 µM), without a hit: at the top dose activity change, negative = inhibition, actives largely listed as inhibitors; note: potency is the fitted concentration of half-maximal effect; nearly all actives have a fitted effect of over 55% in size
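Purified human 12hLO (150 nM), preincubated 15 min with compound, then 40 uM arachidonic acid for 30 min, room temperature, Hepes pH 7.0 with 0.01% Triton X-100. Hydroperoxide detected by ferrous iron/xylenol orange; 573/405 nm absorbance ratio gives reaction progress.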
Numbers without * were called inactive; ? = inconclusive; nt = no result given; [ ] = another dose, or the depositor's remark. A selection: hits, their analogues and other compounds. The true share with any hit is near 11%. Unless noted, calls come from the whole dose curve; as a rule, active = well fitted curve in the direction sought with a large enough effect; inconclusive = small, poorly fitted or top-dose-only effect, or another doubt; inactive = no such curve, though single readings can be large; an effect the other way counts as inactive or inconclusive. Unless noted, % is set by controls: 0 for no effect and ±100 for the full control effect.

SMILES	IMPase Li cell	IMPase inh	HPGD block	PNC assembly inh	ALDH1A1 inh	ALOX12 inhib
O=C(CCCCCn1c(=O)[nH]c2ccsc2c1=O)N1CCCCC1	-5%	-11[1.84 µM]	14µM*	-3	-1%	2%
CS(=O)(=O)N(Cc1ccco1)Cc1ccccc1Cl	11%[38.3 µM]	3	?	25	-5%	2%
CC1(C)CC(NC(=O)C2CCCCC2C(=O)O)CC(C)(C)N1 (configuration not stated)	-4%[38.3 µM]	2	-3%	-99*	6%	-2%
O=S(=O)(NCCSc1ccccc1)c1ccc2c(c1)OCCO2	13%[38.3 µM]	-6	-17%	42	0.56µM*	-5%
CC(N)(COP(=O)(O)O)C(=O)O (configuration not stated)	-3%	nt	nt	nt	6%	nt
Cc1cc(=O)[nH]c(SCc2nc3ccccc3n2Cc2ccccc2)n1	4%[38.3 µM]	0	28µM*	?	1%	-4%
Cc1ccccc1CNC(=O)C(C)N(c1ccccc1)S(C)(=O)=O (configuration not stated)	nt	9	nt	nt	nt	nt
COCCOc1nc2c(c(=O)n(C)c(=O)n2C)n1Cc1cccc(OC)c1	30%[38.3 µM]	3	-2%	-28	?	2%
CCOC(=O)N1CCN(S(=O)(=O)c2cc(Br)cc3c2N(C(=O)CC)CC3)CC1	26%[38.3 µM]	-16	-6%	?	10%	3%
CCOC(=O)c1c(NC(N)=O)sc(C)c1C	-5%[38.3 µM]	-3	-5%	23	-12%	-5%
Cc1ccc(Nc2nnc(-c3ccc(N4CCOCC4)c([N+](=O)[O-])c3)c3ccccc23)cc1	-4%	nt	-16%	?	?	0%
O=C(c1ccncc1)N1CCC2(CC1)CCN(c1ccccn1)CC2	11%	nt	?	nt	?	-3%
O=[N+]([O-])c1cnc2ccccc2c1	-10%	nt	-1%	-2	10µM*	-3%
Cc1ccc(S(=O)(=O)NNC(=O)c2cnn(-c3ccccc3)c2-n2cccc2)cc1	20%[38.3 µM]	7	-5%	-18	0.18µM*	-23%
COc1cc(C=O)ccc1OCCOc1ccccc1[N+](=O)[O-]	-1%	nt	?	36	?	-2%
CN(C)c1ncc2ncc(=O)n(Cc3ccc(F)cc3)c2n1	2%	nt	?	nt	?	-1%
CCc1nc(SCC(=O)N2CCN(c3ccccc3)CC2)c2c(=O)n(C)c(=O)n(C)c2n1	2%	nt	nt	nt	11%	nt
CN(C)CCCNCCCN	-3%	nt	-9%	nt	-1%	3%
N#CCc1nc(CSc2nc3ccccc3s2)cs1	43%[38.3 µM]	2	25µM*	12	?	?
NCCNc1ncnc2ccc(Cl)cc12	9%	nt	-12%	nt	-7%[13.5 µM]	0%[11.4 µM]
C[C@@H](CS(=O)(=O)Cc1ccccc1)C(N)=O	-2%	nt	-13%	nt	0%[13.5 µM]	-2%[11.4 µM]
Cn1c(SCC(=O)N2CCN(c3ccccc3)CC2)nnc1-c1c[nH]c2ccccc12	-2%[38.3 µM]	0	-7%	-14	15%	-5%
O=C(NCCN1CCOCC1)c1ccc(Cc2nc3ccccc3[nH]2)cc1	nt	nt	-11%	nt	5%	-1%
CCN(CC)c1ccc(/C=N/NC(=O)c2cnccn2)cc1	14%	nt	nt	nt	22µM*	nt
Cc1ccc(-n2cc(-c3ccccc3)[nH]c2=O)cc1F	27%[38.3 µM]	7	-23%	-6	20µM*	-23%
SMILES	IMPase Li cell	IMPase inh	HPGD block	PNC assembly inh	ALDH1A1 inh	ALOX12 inhib
O=C(NNC(=O)c1ccccc1Br)c1ccc(Cl)cc1	-5%[38.3 µM]	5	-14%	97	1%	-8%
Cc1ccc(C)n1-c1ccc(-c2nnc3n2CCCCC3)s1	13µM*	?	3.2µM*	7	?	-9%
Cc1ccccc1NC(=O)CN1C(=O)S/C(=C\c2cccn2-c2cccc(C(=O)O)c2)C1=O	-4%[38.3 µM]	12	28µM*	?	?	-10%
COc1ccc(NC(=O)c2ccc(-c3ccccc3C(F)(F)F)o2)cc1	-9%	nt	-9%	-100*	-11%	-6%
Cc1nnc2sc(-c3ccncc3)nn12	6%[38.3 µM]	0	-12%	?	-4%	-2%
CC(=O)N[C@@H](Cc1c[nH]c2ccccc12)C(=O)OCC(=O)NCc1ccc2c(c1)OCO2	16%	nt	nt	nt	5µM*	nt
Cc1ccccc1N1C(=O)CC(N2CCC(C(N)=O)CC2)C1=O (configuration not stated)	22%[38.3 µM]	4	7%	?	?	-4%
CCOC(=O)CNC=C(C(=O)OCC)C(=O)OCC	25%[38.3 µM]	-3[1.84 µM]	-14%	-96*	0%	-2%
O=C(Nc1ccccc1)c1ccc(NCc2ccco2)c(S(=O)(=O)N2CCOCC2)c1	55%[38.3 µM]	12[1.84 µM]	-13%	-88*	?	4%
CCOC(=O)c1c(C)oc2c1c(CN1CCN(C(=O)OCC)CC1)c(O)c1ccccc12	7%	nt	-15%	49	1.6µM*	-20%
CC(C)c1ccc(NC(=O)c2cccc(Br)c2)cc1	4%	nt	nt	nt	-3%	nt
CC(C)OC(=O)CNc1n[nH]c(=S)[nH]c1=O	11µM*	nt	nt	nt	-9%	nt
CC(CCc1ccccc1)NC(=O)CN1CCN(Cc2ccccc2)C1=O (configuration not stated)	-6%[38.3 µM]	9	-2%	25	-3%	-2%
CCN(C(=O)c1ccc2c(Cl)c3c(nc2c1)CCC3)c1ccc(C)c(C)c1	18%	nt	?	62	14µM*	-3%
O=C(c1cc2c(s1)-c1ccccc1OC2)N1CCN(c2ccccn2)CC1	10µM*	?	?	-3	?	-6%
N=c1sccn1CC(=O)Nc1cccc(Oc2ccccc2)c1	12%[38.3 µM]	22	-10%	15	?	4%
COC(=O)CCN(C1CCCCC1)S(=O)(=O)c1ccc(S(=O)(=O)N2CCCCC2)cc1	20%[38.3 µM]	2	-15%	-28	1.8µM*	-9%
Cn1c(SCc2nc(-c3ccc(Cl)cc3)no2)nnc1-c1cccs1	0%[38.3 µM]	7	-27%	-111*	3%	-4%
CCOc1ccc(S(=O)(=O)NCCC(=O)OCN2C(=O)c3ccccc3C2=O)cc1	9%[38.3 µM]	2	-2%	-7	?	-7%
CCN(CC)C(=O)CN(C#N)c1nc(OC)nc(N(C)C)n1	-4%[38.3 µM]	-2	-11%	-82*	-7%	3%
O=C(Nc1ccc(Cl)cc1)OCCN1CCN(Cc2ccccc2)CCC1=O	-2%	nt	-6%	nt	5%	1%[0.00818 µM]
